For orientation: viability means a read-out of living cells in per cent, often relative to untreated cells.

Assay [1] in a line: Quantitative High-Throughput drug screen in 47 multiple myeloma cell lines against the NCATS MIPE library collection: MM1S_ATCC cell viability assay (AID 1918980). Note: nearly all actives have a fitted effect of over 45% in size. Summed up: (§1)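 Inhibition of viability over 48 h was scored by ATP content (CellTiter-Glo) in 500-cell wells. Zero and full viability were defined by media-only and DMSO-only wells.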
Assay [2] can be described thus: Quantitative High-Throughput drug screen in 47 multiple myeloma cell lines against the NCATS MIPE library collection: MM1R_ATCC cell viability assay (AID 1918981). Note: nearly all actives have a fitted effect of over 35% in size. Summed up:
as §1

Assay [3] is described as follows: Quantitative High-Throughput drug screen in 47 multiple myeloma cell lines against the NCATS MIPE library collection: LP1_DSMZ cell viability assay (AID 1918982). Note: nearly all actives have a fitted effect of over 35% in size. A digest of the protocol:
as §1

Assay [4] is described as follows: Quantitative High-Throughput drug screen in 47 multiple myeloma cell lines against the NCATS MIPE library collection: KMS28PE_JCRB cell viability assay (AID 1918983). Note: nearly all actives have a fitted effect of over 35% in size. Summed up: as §1
A short description of assay [5]: Quantitative High-Throughput drug screen in 47 multiple myeloma cell lines against the NCATS MIPE library collection: L363_DSMZ cell viability assay (AID 1918984). Note: nearly all actives have a fitted effect of over 40% in size. Summed up:
as §1

A short description of assay [6]: Quantitative High-Throughput drug screen in 47 multiple myeloma cell lines against the NCATS MIPE library collection: OCIMY5_PLB cell viability assay (AID 1918988). Note: nearly all actives have a fitted effect of over 65% in size. A digest of the protocol:
as §1

A short description of assay [7]: Quantitative High-Throughput drug screen in 47 multiple myeloma cell lines against the NCATS MIPE library collection: OPM1_PLB cell viability assay (AID 1918989). Note: nearly all actives have a fitted effect of over 40% in size. A digest of the protocol: as §1
The nature of assay [8]: Quantitative High-Throughput drug screen in 47 multiple myeloma cell lines against the NCATS MIPE library collection: SKMM1_PLB cell viability assay (AID 1919863). Note: nearly all actives have a fitted effect of over 35% in size. To be noted: SKMM1 myeloma viability, CellTiter-Glo ATP, 48 h; viability: active compounds read low. Summed up:
as §1
A general note: In ATP-based viability assays light output follows the ATP content of the culture.

The nature of assay [9]: Quantitative High-Throughput drug screen in 47 multiple myeloma cell lines against the NCATS MIPE library collection: KMS34_JCRB cell viability assay (AID 1918985). Note: nearly all actives have a fitted effect of over 40% in size. Summed up: as §1
A short description of assay [10]: Quantitative High-Throughput drug screen in 47 multiple myeloma cell lines against the NCATS MIPE library collection: OCIMY7_PLB cell viability assay (AID 1918987). Note: nearly all actives have a fitted effect of over 65% in size. The following applies: OCI-MY7 myeloma viability, CellTiter-Glo ATP, 48 h; viability (% of DMSO): at 45.8 µM (top of the series). A digest of the protocol:
as §1

Records with an inconclusive call do not appear. Values without a mark were called inactive. Calls of active or inactive are those of the source. Calls come from the whole dose curve; as a rule, active = well fitted cell-killing curve with a large enough effect; inconclusive = small, poorly fitted or top-dose-only effect, or effect the other way; inactive = no such curve, though single readings can be large or run the other way.
Potency is the fitted concentration of half-maximal effect.

Turning to `CC(C)C[C@H](NC(=O)[C@@H](NC(=O)c1cccc(-c2ccccc2)n1)[C@@H](C)O)B(O)O`, the Potency is 13.2 nM (active) in assay [1]; 13.2 nM (active) in [2]; 29.6 nM (active) in [3]; 23.5 nM (active) in assay [4]; 26.4 nM (active) in [5]; 13.2 nM (active) in assay [6]. Further, the Potency in assay [7] was 13.2 nM (active); in assay [8] it was 74.3 nM (active).

Consider `C=CC(=O)Nc1cccc(Nc2nc(NC3CCC(N(C)C)CC3)nc3c2ncn3C(C)C)c1` (stereo unspecified), for which the Potency in [1] was 41.8 nM (active); in assay [2] it was 187 nM (active); in [3] it was 372 nM (active); in assay [4], 469 nM (active); in assay [9], 1050 nM (active); in [6], 52.6 nM (active). Also, the Potency in assay [7] is 469 nM (active); in assay [8], 935 nM (active).

With `COc1cc2c(Nc3ccc(Cl)c(Cl)c3F)ncnc2cc1OCC1C[C@@H]2CN(C)C[C@H]2C1`, the Potency in assay [1] was 16600 nM (active); in assay [2], 16600 nM (active); in assay [3], 18700 nM (active); in assay [4] it was 16600 nM (active); in assay [5], 1660 nM (active); in [10], 209 nM (active). In addition, the Potency is 1870 nM (active) in assay [6], 3320 nM (active) in [7] and 5900 nM (active) in assay [8].

Turning to `O=C(C=Cc1ccc(CN(CCO)CCc2c[nH]c3ccccc23)cc1)NO`, the Potency was 105 nM (active) in assay [1]; 59 nM (active) in assay [2]; 148 nM (active) in assay [3]; 132 nM (active) in [4]; 59 nM (active) in assay [5]; 105 nM (active) in [9]. The values for the Potency in assay [6] and in [8] were 66.2 nM (active) and 187 nM (active), respectively.

For `O=C(C=CC#Cc1cccc(NS(=O)(=O)c2ccccc2)c1)NO`, the Potency was 1870 nM (active) in assay [1]; 1480 nM (active) in [2]; 935 nM (active) in assay [3]; 1870 nM (active) in assay [4]; 935 nM (active) in assay [9]; 372 nM (active) in assay [10]. For the same compound, the Potency was 1180 nM (active) in [6], 2350 nM (active) in assay [7] and 2350 nM (active) in assay [8].

As to `Cn1cc(-c2cnn3c(N)c(Br)c([C@H]4CCCNC4)nc23)cn1`, the Potency is 332 nM (active) in [1]; 209 nM (active) in assay [2]; 13200 nM (active) in [4]; 59 nM (active) in [5]; 935 nM (active) in [9]; 1180 nM (active) in assay [10]. Moreover, the Potency in [6] was 332 nM (active); in [7] it was 833 nM (active).

For `O=C(Nc1ccc(Oc2ccnc3[nH]ccc23)c(F)c1)c1cccn(-c2ccc(F)cc2)c1=O`, the Potency result in assay [1], in assay [3] and in assay [7] was “inactive” in each case. Moreover, the Potency was 10500 nM (active) in assay [2] and 18700 nM (active) in assay [8].

As for `CC(C)n1cnc2c(NCCc3ccc(O)cc3)nc(-c3csc4ccccc34)nc21`, the Potency in assay [1] was 743 nM (active); in [2] it was 7430 nM (active); in assay [3], 16600 nM (active); in assay [9] it was 20900 nM (active); in [10] it was 7430 nM (active); in [6], 1660 nM (active). Moreover, the Potency in assay [7] was 23500 nM (active); in [8], 20900 nM (active).

In the case of `CC(=O)O[C@]1(C(C)=O)CC[C@H]2[C@@H]3C=C(C)C4=CC(=O)CC[C@]4(C)[C@@H]3CC[C@@]21C`, the Potency was 2350 nM (active) in assay [1], 11800 nM (active) in assay [2] and 9350 nM (active) in assay [5]. In addition, the Potency result in assay [4] and in assay [9] was “inactive” in each case.

In the case of `COc1cc(C(C)C)c(Oc2cnc(NC(CO)CO)nc2N)cc1I`, the Potency in assay [1] was 1050 nM (active); in [2], 2640 nM (active); in assay [6] it was 1480 nM (active); in assay [7] it was 1660 nM (active). Moreover, the Potency entry in [3] and in assay [4] was “inactive” throughout. In assay [8], the viability is 122%.

Regarding `O=C(NC1CC1)c1cccc(-c2ccc3c(NC(=O)C4CC4)n[nH]c3c2)c1`, the Potency was 332 nM (active) in assay [1]; 1480 nM (active) in [2]; 10500 nM (active) in [4]; 20900 nM (active) in [9]; 7430 nM (active) in assay [10]; 332 nM (active) in assay [6]. The Potency in assay [7] is 14800 nM (active). Moreover, the Potency entry in [5] is “inactive”.

For the compound `CCOc1cc2ncc(C#N)c(Nc3ccc(OCc4ccccn4)c(Cl)c3)c2cc1NC(=O)C=CCN(C)C`, the Potency in assay [1] was 526 nM (active); in assay [2] it was 11800 nM (active); in [4], 13200 nM (active); in [5], 469 nM (active); in assay [9], 10500 nM (active); in assay [10], 52.6 nM (active). Moreover, the Potency in [6] is 833 nM (active).

On to `COC(=O)C=CC(=O)OC`, for which the Potency in [1] was 1660 nM (active); in assay [2], 23500 nM (active); in assay [10], 1320 nM (active); in assay [6], 11800 nM (active); in assay [7], 20900 nM (active). Besides, the Potency result in assay [3] and in [4] was “inactive” throughout. Moreover, the viability in assay [8] was 144%.

For the compound `NC(=O)c1cccc(-c2cccc(OC(=O)NC3CCCCC3)c2)c1`, the Potency result in assay [1], in assay [2], in assay [3], in [4], in assay [10] and in assay [7] was “inactive” each time. Further, in assay [6], the Potency is 29600 nM (active). Also, the viability in [8] is 110%.

`O=C(C[C@@H]1CC=CCCC(=O)O[C@H](c2ccccc2)CNC1=O)NCc1ccc(Cl)cc1`: the Potency in assay [1] was 16600 nM (active). The Potency entry in assay [2], in assay [3], in assay [4] and in assay [7] was “inactive” in each case.
